The campaign covered roughly 310,000 compounds. About 1,200 (0.39%) were called active. No rule for the calls is given here. The list is a sample of the results. Measured potencies and affinities stand elsewhere.
target: Large T antigen (Simian virus 40) (UniProt P03070); assay: SV40 large T antigen inhibitors, biochemical (AID 1903); settings: SV40 large T antigen ATPase/helicase inhibition assay; at 20 µM; stronger effect = higher value
Sequence (P03070 whole entry, looked up): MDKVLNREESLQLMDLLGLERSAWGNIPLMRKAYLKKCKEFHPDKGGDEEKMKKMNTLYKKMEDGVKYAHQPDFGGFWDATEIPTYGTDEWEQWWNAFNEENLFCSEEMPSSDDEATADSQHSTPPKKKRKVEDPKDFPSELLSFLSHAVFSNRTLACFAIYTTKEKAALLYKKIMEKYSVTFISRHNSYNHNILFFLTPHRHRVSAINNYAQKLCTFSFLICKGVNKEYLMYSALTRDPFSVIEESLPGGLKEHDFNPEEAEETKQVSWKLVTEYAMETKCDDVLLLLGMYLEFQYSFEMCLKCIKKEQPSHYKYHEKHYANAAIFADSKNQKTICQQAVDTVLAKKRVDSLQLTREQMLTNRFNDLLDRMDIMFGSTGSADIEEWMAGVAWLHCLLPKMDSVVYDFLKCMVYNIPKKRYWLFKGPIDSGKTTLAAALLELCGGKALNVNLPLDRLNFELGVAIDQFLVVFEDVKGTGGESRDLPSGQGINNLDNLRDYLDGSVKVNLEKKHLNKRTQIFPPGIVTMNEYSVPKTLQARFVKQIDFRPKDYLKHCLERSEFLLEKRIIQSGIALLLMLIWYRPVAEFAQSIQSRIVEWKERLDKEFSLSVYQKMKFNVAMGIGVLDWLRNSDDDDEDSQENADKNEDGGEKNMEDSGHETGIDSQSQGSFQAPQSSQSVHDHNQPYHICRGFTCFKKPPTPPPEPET

inhibition, inactive:
CNc1nc(Nc2ccc(Br)cc2)nc(N)c1[N+](=O)[O-] 9.77%, N#Cc1cnc(Nc2ccc(F)cc2)nc1N 7.13%, C[C@H](CCC(=O)O)[C@H]1CC[C@H]2[C@@H]3[C@H](O)C[C@@H]4C[C@H](O)CC[C@]4(C)[C@H]3CC[C@]12C 19.2%, C[C@H](CCC(=O)O)[C@H]1CC[C@H]2[C@@H]3CC[C@@H]4C[C@H](O)CC[C@]4(C)[C@H]3C[C@H](O)[C@]12C 12.7%, Cc1nsc2nc3c(F)c(F)c(F)c(F)c3cc12 16.9%, Cc1c(/C=N/NC(N)=O)c2ccccn2c1C(=O)c1ccncc1 15%, CCCCOc1ccc(/C=C/C(=O)OCC(=O)N2CC(=O)Nc3ccccc32)cc1OCC 14.1%, COc1ccc(/C=C/C(=O)OCC(=O)Nc2ccc(S(N)(=O)=O)cc2)cc1OC 5.77%, COc1ccc(/C=C/C(=O)OCC(=O)N2CC(=O)Nc3ccccc32)cc1 1.89%, COc1cc(/C=C/C(=O)OCC(=O)Nc2ccc(S(=O)(=O)N3CCCC3)cc2)ccc1O 24.6%, Cc1cc(C(=O)NCCC(c2ccccc2)c2ccccc2)c(C)o1 8.32%, CC1(C)Cc2cccc(Oc3cc(NN4CCCCC4)c([N+](=O)[O-])cc3[N+](=O)[O-])c2O1 1.3%, Cc1nn(C(C)C(=O)NCC2CCCO2)c(=O)c2cc3occc3n12 (configuration not stated) -0.26%, CCCOc1ccc(/C=N/NC(=O)CSc2ccccn2)cc1OC 3.28%, COc1cc(/C=N/NC(=O)CSc2ccccn2)ccc1OC(C)C 14.9%, COc1ccc(/C=N/NC(=O)CSc2ccccn2)cc1OC 10.6%, CN(C)c1ccc(/C=N/NC(=O)CSc2ccccn2)cc1 25.6%, CCN(C(=O)CN1C(=S)NC(C)(C)CC1C)c1ccc(C)c(C)c1 (configuration not stated) 6.37%, O=C(CSc1nnc(NC(=O)c2c(F)cccc2F)s1)Nc1ccccc1F 11.2%, CCCOc1ccccc1N1C(=O)CC(N(O)c2ccccc2)C1=O (configuration not stated) 20.6%, CCNc1nc(NCC)nc(NC(N)=S)n1 1.3%, Cc1cc(C)c2nncn2n1 11.8%, O=C(O)Cc1c[nH]c2ccccc12 10.4%, NC(=O)Cc1c[nH]c2cccc(O)c12 30.1%, CCOC(=O)c1ccc2c(c1)C1C=CCC1C(C(=O)OCC)N2 (configuration not stated) 12.4%, Cc1ccc2c(c1)C1C=CCC1C(C(=O)NCCCN1CCOCC1)N2 (configuration not stated) 12.6%, CCOC(=O)C1Nc2ccc(OC(F)(F)F)cc2C2C=CCC12 (configuration not stated) 19.1%, Cc1cc(C)c2c(c1)NC(c1cc3c(cc1Br)OCO3)C1CC=CC21 (configuration not stated) 9.15%, O=C(O)C1Nc2c(Cl)cc(Cl)c(Cl)c2C2C=CCC12 (configuration not stated) 31%, O=C(NC1CC1)C1Nc2ccc(OC(F)(F)F)cc2C2C=CCC12 (configuration not stated) 6.67%, CCOC(=O)C1Nc2ccc(C)cc2C2C=CCC12 (configuration not stated) 8.94%, CCOC(=O)C1Nc2ccc(C(=O)O)cc2C2C=CCC12 (configuration not stated) 16.5%
